# Screening results: PubChem, National Center for Advancing Translational Sciences (NCATS)
# Many of the other results were omitted from the sample, so hits are more common in it than they were.
# BLM helicase inh = qHTS Assay for Inhibitors of Bloom's syndrome helicase (BLM). RecQ-like DNA helicase BLM (Homo sapiens), P54132. recombinant BLM DNA unwinding, fluorescence dequenching. AID 2528, 2010. 0.2% of 350,000 active. Potency, µM (doses to about 56.1 µM), inactives show top-dose activity change, negative = inhibition, actives largely listed as inhibitors;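 further: plate controls were vehicle for no effect and no enzyme for full effect; nearly all actives have a fitted effect of over 35% in size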
# APEX1 inh = qHTS Assay for Inhibitors of the Human Apurinic/apyrimidinic Endonuclease 1 (APE1); DNA repair nuclease/redox regulator APEX1 (Homo sapiens), P27695; recombinant APE1, TAMRA/BHQ-2 abasic DNA cleavage fluorescence; 0.35% of 350,000 active; Potency, µM (series often up to 65.8 µM), for the others: at the top dose activity change, negative = inhibition, usual class: inhibitors;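 further: plate controls were vehicle for no effect and reference inhibitor for full effect; nearly all actives have a fitted effect of over 55% in size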
# Target sequence (P27695 whole entry, looked up): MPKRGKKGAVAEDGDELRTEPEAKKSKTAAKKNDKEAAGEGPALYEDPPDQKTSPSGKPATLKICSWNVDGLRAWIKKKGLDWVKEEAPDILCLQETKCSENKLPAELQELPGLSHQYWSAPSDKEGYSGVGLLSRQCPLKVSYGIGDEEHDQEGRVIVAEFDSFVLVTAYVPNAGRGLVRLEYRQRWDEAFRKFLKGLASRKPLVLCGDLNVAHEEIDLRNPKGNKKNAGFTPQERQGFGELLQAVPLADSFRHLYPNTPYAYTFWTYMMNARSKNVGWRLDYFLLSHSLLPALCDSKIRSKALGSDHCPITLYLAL
#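 Incision of a quenched TAMRA/BHQ-2 THF abasic-site duplex (50 nM) by 0.75 nM APE1, after 15 min compound preincubation, measured as fluorescence increase over three 60 s reads. Values normalized to buffer, DMSO and NSC13755 control wells.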
# RECQ1 helicase = qHTS Assay for Inhibitors of RecQ-Like Dna Helicase 1 (RECQ1); ATP-dependent DNA helicase Q1 (Homo sapiens), P46063; RECQ1 DNA unwinding, red fluorescence kinetic read; Potency, µM (doses to about 57.3 µM), inactives show top-dose activity, negative = inhibition, actives largely listed as inhibitors; 0.54% of 240,000 active;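 further: plate controls were vehicle for no effect and no enzyme for full effect; nearly all actives have a fitted effect of over 30% in size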
#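 RECQ1T1 50 nM; forked duplex (20 bp + 30-nt ss tails) 200 nM, ATP 2 mM final; pH 8.0, 2 mM MgCl2, 2.5 ug/ml poly(dI-dC); 15 min compound preincubation; discontinuous kinetic read over 2 h at RT.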
# PKM2 act = qHTS Assay for Activators of Human Muscle isoform 2 Pyruvate Kinase | purified PKM2, Kinase-Glo ATP luminescence, activation; response scale: 0% is enzyme alone, no compound | Potency, µM (highest dose often 57.5 µM), for the others: at the top dose activation, usual class: activators | 0.34% of 260,000 active | AID 1631, 2009; further: nearly all actives have a fitted effect of over 55% in size
#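 Purified hPK-M2 (>95% pure) converted ADP (0.1 mM final) to ATP with 0.5 mM PEP in 50 mM imidazole pH7.2, KCl, MgCl2, Tween 20, BSA; 1 h at room temperature. ATP detected by Kinase-Glo luminescence.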
# KDM4E inh = qHTS Assay for Inhibitors of Human Jumonji Domain Containing 2E (JMJD2E) | 1.6% of 230,000 active | Potency, µM (highest dose often 57.1 µM), without a hit: at the top dose activity change, negative = inhibition, actives largely listed as inhibitors | AID 2147, 2009 | JMJD2E catalytic domain, FDH-coupled NADH fluorescence (FDH is formaldehyde dehydrogenase) | Lysine-specific demethylase 4E (Homo sapiens), B2RXH2; active means well fitted inhibition curve with a large enough effect, not every such curve was filed as active; inconclusive means small, poorly fitted or top-dose-only effect, or another doubt; inactive means no such curve, though single readings can be large or run the other way;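 further: 0% = wells with enzyme and -100% = buffer wells without enzyme; nearly all actives have a fitted effect of over 50% in size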
# Target sequence (B2RXH2 1-337 limits assumed): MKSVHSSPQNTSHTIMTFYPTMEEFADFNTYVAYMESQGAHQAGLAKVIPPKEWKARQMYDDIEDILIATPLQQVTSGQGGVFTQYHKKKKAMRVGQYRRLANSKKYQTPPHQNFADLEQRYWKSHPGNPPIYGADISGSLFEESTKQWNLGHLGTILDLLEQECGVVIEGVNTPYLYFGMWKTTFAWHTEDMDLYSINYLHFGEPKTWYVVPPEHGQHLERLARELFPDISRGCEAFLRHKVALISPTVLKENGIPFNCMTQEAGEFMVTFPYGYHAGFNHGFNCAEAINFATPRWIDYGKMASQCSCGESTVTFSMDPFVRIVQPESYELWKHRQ
# * hit, by the source's call; i = inactive; ? = inconclusive; . = no result given; [ ] = remark or other dose. Unless noted, the call rests on the fitted dose curve; in most records, active means well fitted curve in the direction sought with a large enough effect; inconclusive means small, poorly fitted or top-dose-only effect, or another doubt; inactive means no such curve, though single readings can be large; an effect the other way counts as inactive or inconclusive. Unless noted, on the % scale 0 is the no-effect control and ±100 the full control effect; potency means the concentration at half of the fitted maximal effect.
SMILES,BLM helicase inh,APEX1 inh,RECQ1 helicase,PKM2 act,KDM4E inh
COc1ccc(CNc2nc(-c3ccccc3)nn2S(=O)(=O)c2ccccc2)cc1,-5%,.,.,.,.
CCOC(=O)NC(=O)C(/C=N/c1sccc1C(=O)OC)=C(\C)O,-1%,3%,14µM*,-7%,?
C#CCOCCOCCOCCNc1nc(N2CCN(C(=O)[C@H](CCC(=O)O)n3cc(C(N)CO)nn3)CC2)nc(N2CCN(C(=O)[C@H](CCC(=O)O)n3cc(C(N)CC(C)C)nn3)CC2)n1 (stereo partly drawn),-7%,?,-15%,-13%,22µM*
Cc1ccc2nc(SCC(=O)c3ccc4c(c3)NC(=O)CO4)[nH]c2c1,0%,9%,i,-5%,-28%
Cc1cc(O)c(/C=N/c2ccccn2)c(=O)o1,3%,-8%,?,0%,?
CC(C)(C)c1nnc(N/N=C/c2ccccc2)n(N)c1=O,0%,2%,-8%,0%,-5%
Cc1cc(N/N=C/c2c(O)ccc3ccccc23)nc(-c2ccccc2O)n1,-1%,-8%,-6%,-3%,14µM*
O=C(OC(C(=O)O)C(OC(=O)c1ccccc1)C(=O)NCc1ccccc1)c1ccccc1 (stereo not drawn),-3%,14%,-8%,-1%,7%
Cc1cc(/C=N/NC(=O)c2ccncc2)c(C)n1-c1ccccc1,2%,-5%,-6%,-4%,-16%
Cc1[nH]n(-c2ccccc2)c(=S)c1C=Nc1cccc([N+](=O)[O-])c1,0%,-3%,i,-70%,5.6µM*
Cc1nc2c(-c3ccc(Cl)cc3)c(C)[nH]n2c(=O)c1Cc1ccccc1,-12%,?,-12%,1%,32µM*
CCS(=O)(=O)Nc1ccc(C2=NN(C(=O)c3ccco3)C(c3ccco3)C2)cc1 (stereo not drawn),.,0%,.,.,.
Oc1ccc(Cl)c2cccnc12,3%,-2%,-9%,.,?
COc1ccc(CO/N=C/c2c(C)[nH]c(=O)[nH]c2=O)cc1,-1%,2%,6%,25µM*,7%
COc1cccc(=O)c2c(C)n(-c3cc(C)cc(C)c3)c(C)c12,-8%,-6%,-10%,3%,1%
Cc1ccc(-c2nc3c(c(=O)[nH]c(=O)n3Cc3ccccc3)n2C)s1,-9%,-1%,i,1%,?
C#CCOCCOCCOCCNc1nc(N2CCN(C(=O)[C@H](Cc3cc4ccccc4[nH]3)n3cc([C@@H](N)CC(C)C)nn3)CC2)nc(N2CCN(C(=O)[C@H](Cc3cc4ccccc4[nH]3)n3cc([C@@H](N)CC(C)C)nn3)CC2)n1,22µM*,4%,?,6%,?
O=C(Cn1cc(C(F)(F)F)ccc1=O)N/N=C/c1ccccc1O,-4%,-2%,-4%,-2%,10µM*
Cc1ccc(O)c(NC(=O)c2noc3c2CCCC3)c1,-4%,.,.,.,.
Cc1ccc(S(=O)(=O)NCC(=O)NCC(=O)OCc2c(F)cccc2Cl)cc1,-1%,6%,-8%,35µM*,-3%
O=C(CCS(=O)(=O)c1ccc(Br)cc1)Nc1ccc(Cl)cc1F,3%,1%,-5%,-4%,3%
CCOC(=O)CCN1C(=O)[C@H]2[C@H]3[C@H](O)[C@H](O)C/C(=N/OC[C@@H](O)COCc4ccco4)[C@H]3CC[C@@H]2C1=O,4%[12.4 µM],21%[12.4 µM],i[11.5 µM],.,.
Cc1ccc(S(=O)(=O)N2CCCC(C(=O)NCc3ccc4c(c3)OCO4)C2)cc1 (stereo not drawn),-4%,27%,.,.,.
COc1ccc(NC(=O)C2CCCN(S(=O)(=O)c3ccc4c(c3)CCCC(=O)N4)C2)cc1OC (stereo not drawn),1%,.,.,.,.
CC[C@H](C)[C@H](NC(=O)[C@H](Cc1cnc[nH]1)NC(=O)[C@@H](NC(=O)[C@H](CCCNC(=N)N)NC(=O)[C@H](CCCCN)NC(=O)[C@H](CCCNC(=N)N)NC(=O)[C@H](CCCCN)NC(=O)[C@@H](N)CC(N)=O)[C@@H](C)CC)C(=O)NCC(=O)N1CCC[C@H]1C(=O)NCC(=O)N[C@@H](CCCNC(=N)N)C(=O)N[C@@H](C)C(=O)N[C@@H](Cc1ccccc1)C(=O)N[C@@H](Cc1ccc(O)cc1)C(=O)N[C@H](C(=O)N[C@H](C(=O)N[C@@H](CCCCN)C(=O)N[C@@H](CC(N)=O)C(=O)N[C@H](C(=O)N[C@H](C(=O)NCC(=O)N[C@H](C(=O)N[C@H](C(=O)N[C@@H](CS)C(=O)O)[C@@H](C)CC)[C@@H](C)O)[C@@H](C)CC)[C@@H](C)CC)[C@@H](C)O)[C@@H](C)O,7%,2%,-2%,.,.
SMILES,BLM helicase inh,APEX1 inh,RECQ1 helicase,PKM2 act,KDM4E inh
O=c1c(O[C@@H]2O[C@H](CO)[C@@H](O)[C@H](O)[C@H]2O)c(-c2ccc(O)c(O)c2)oc2cc(O)cc(O)c12,-3%,?,-23%,3%,13µM*
Cn1c(Cc2ccccc2)nnc1SCC(=O)N1CCN(c2ccccc2)CC1,-2%,21%,-5%,13µM*,-3%
CCN(CC)CCCNC(=O)c1ccc2c(c1)N(Cc1c(F)cccc1Cl)C(=O)c1ccccc1S2,6%,.,.,.,.
O=C(CSc1nnc2ccccn12)NC(=O)c1ccccc1Cl,.,13µM*,.,.,.
COc1ccc(N/N=C/c2c(C(=O)O)ccc3ccccc23)cc1,-13%,?,i,2%,25µM*
N#CCCCSc1nnnn1-c1cc(C(F)(F)F)cc(C(F)(F)F)c1,1%,1%,i,.,?
NNc1nncc2ccccc12,4%,-2%,-7%,.,20µM*
O=[N+]([O-])c1ccc(O)c(N=Cc2sc3ccccc3c2O)c1,-20%,?,-16%,8%,7.1µM*
CCOc1ccc(NC(=O)C(=O)NCC(c2cccnc2)N2CCc3ccccc32)cc1 (stereo not drawn),-8%,.,.,.,.
C[C@H](NC(c1cccc2nc(O)c(O)nc12)P(=O)(O)O)c1ccc(Br)cc1 (stereo partly drawn),1%,-7%,-4%,.,.
CC(C)n1c(=O)[nH][nH]c1=S,0%,8%,-6%,-23%,3.2µM*
Cc1ccc2occ(CC(=O)Nc3ccc(Cl)c(C(F)(F)F)c3)c2c1,-10%,.,.,.,.
CCN1/C(=C/C=C/c2oc3ccc(-c4ccccc4)cc3[n+]2CC)Oc2ccc(-c3ccccc3)cc21,22µM*,6%,-18%,-3%,7.9µM*
OCCN1CCN(Cc2cc(Cl)c3cccnc3c2O)CC1,0%,3%,1%,4%,22µM*
c1ccc(Cn2nnc3c(N4CCc5ccccc5C4)ncnc32)cc1,-9%,-1%,2%,14µM*,?
Cc1cc(C(=O)N/N=C/c2cc(N=Nc3ccccc3)ccc2O)n[nH]1,3%,-7%,-7%,-17%,5µM*
COc1ccc2c(c1)c(C(=O)N/N=C/c1ccc(O)c(O)c1)c(C)n2C,-1%,-4%,i,?,14µM*
COc1ccc(S(=O)(=O)N(C(=O)C(C)C)c2ccc3oc(=O)sc3c2)cc1,1%,0%,-5%,?,-8%
CCCCOc1ccc(C(=O)Nc2cc(C)c(OCC(=O)N3CCOCC3)c(C)c2)cc1,-5%,0%,-7%,5%,7%
